Inconclusive results are not listed. Activity calls are given as the source filed them. Calls follow the shape of the dose curve; as a rule, active = well fitted inhibition curve with a large enough effect; inconclusive = small, poorly fitted or top-dose-only effect; inactive = flat fitted curve, though single readings scatter.
Key:
Experiment in all cases: qHTS profiling for inhibitors of Plasmodium falciparum proliferation (AID 504749); also: nearly all actives have a fitted effect of over 60% in size
Settings in all cases: P. falciparum in erythrocytes, SYBR Green DNA, 72 h; series mostly up to 28.7 µM
CP260 = test system: CP260
Summary of the method: (§1)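 SYBR Green fluorescence (ex 485 nm, em 535 nm) reports parasite DNA after 72 h compound exposure of infected red cells at 0.3% parasitemia, 2.5% hematocrit; signal normalized to 0.29 uM artemisinin and vehicle wells.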

CP262 = test system: CP262
Summary of the method: as §1

CP265 = test system: CP265
Summary of the method: as §1

CP266 = test system: CP266
Summary of the method: as §1

CP268 = test system: CP268
Summary of the method: as §1

CP269 = test system: CP269
Summary of the method: as §1

CP286 = test system: CP286
Summary of the method: as §1

CP291 = test system: CP291
Summary of the method: as §1

CP297 = test system: CP297
Summary of the method: as §1

CP305 = test system: CP305
Summary of the method: as §1

CP315 = test system: CP315
Summary of the method: as §1

CP325 = test system: CP325
Summary of the method: as §1

CP329 = test system: CP329
Summary of the method: as §1

CP335 = test system: CP335
Summary of the method: as §1

DFO2036 = test system: DFO2036
Summary of the method: as §1

DIV14 = test system: DIV14
Summary of the method: as §1

DIV17 = test system: DIV17
Summary of the method: as §1

DIV30 = test system: DIV30
Summary of the method: as §1

Dd2 = test system: Dd2
Summary of the method: as §1

ECU = test system: ECU
Summary of the method: as §1

Measured: Potency

O=c1[nH]c(=O)n(Cl)c(=O)n1Cl
inactive: all assays above

CC(=O)OO
inactive: all assays above

Clc1ccc(C2(Cn3cncn3)OCCO2)c(Cl)c1
inactive: all assays above

CC(N)Cc1ccc(O)cc1 (stereo not given)
inactive: all assays above

O=CC=O
inactive: all assays above

CC(C)CCON=O
inactive: all assays above

CC(=O)O[C@H]1CC[C@H]2[C@@H]3CCC4=CC(=O)CCC4=C3C=C[C@]12C
inactive: all assays above

CCCC(C)(COC(N)=O)COC(=O)NC1CC1 (stereo not given)
inactive: all assays above

S=C=S
inactive: all assays above

C#CC(C)(O)CC (stereo not given)
inactive: all assays above

ClCC1CO1 (stereo not given)
inactive: all assays above

O=C1C2CC=CCC2C(=O)N1SC(Cl)(Cl)Cl (stereo not given)
inactive: all assays above

FC(F)OC(F)(F)C(F)Cl (stereo not given)
inactive: all assays above

O=[N+]([O-])c1ccc(F)c([N+](=O)[O-])c1
inactive: all assays above

O[C@H]1[C@H]2[C@H](O)CCCN2C[C@H]1O
inactive: all assays above

O=S(=O)(O)c1cc(O)ccc1O
inactive: all assays above

CCON=O
inactive: all assays above

O=C(NC(=O)c1c(F)cccc1F)Nc1ccc(Cl)c(Oc2ncc(C(F)(F)F)cc2Cl)c1
inactive: all assays above

Cn1sc(Cl)cc1=O
inactive: all assays above

O=C(OCCN1CCCCC1)C(O)(c1ccccc1)c1ccccc1
inactive: all assays above

CCC1(c2ccccc2)C(=O)NC(=O)NC1=O
inactive: all assays above

CC(Cc1ccccc1)NC=O (stereo not given)
inactive: all assays above

CCC(N)Cc1c[nH]c2ccccc12 (stereo not given)
inactive: all assays above

CCCC(C)C1(CC)C(=O)NC(=O)NC1=O (stereo not given)
inactive: all assays above

O=Cc1ccco1
inactive: all assays above

CC(=O)OC1CN2CCC1CC2 (stereo not given)
inactive: all assays above

CNC(=O)OCC[N+](C)(C)C
inactive: all assays above

CCC1(C)CC(=O)NC(=O)C1
inactive: all assays above

O=C1CN(O)C(c2ccccc2)=c2cc(Cl)ccc2=N1
inactive: all assays above
